This is a sample that favours compounds with a hit; in the whole collection about 4.2% have one here.
MITF TRPM1 HTS – activators of MITF-driven TRPM1 promoter activity in SK-MEL-5 cells; actives 0.75% (n = 300,000); SK-MEL-5 TRPM1-promoter luciferase, 24 h; % of positive control, neutral wells = 0; activation, % at 12.5 µM;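 active means mean activation of at least 80% with every replicate also reaching 80%; inconclusive means mean reaches 80% but some replicate falls short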;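 further: 0% = neutral control wells and 100% = parthenolide positive control wells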
Wnt act – Wnt/beta-catenin pathway activation; Wnt/beta-catenin reporter cell assay, activator, plate reader; activation, % at 9.35 µM; actives 1.2% (n = 300,000); in the data active means activation above about 30%, passing the limit was not always enough; inconclusive means no clear call, values can overlap the other calls;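 further: 0% = neutral control wells and 100% = positive control wells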
esBAF inh – blocks esBAF chromatin remodeling in mouse ES cells; actives 2% (n = 350,000); reporter increase, % at 12.5 µM; Bmi1-luciferase knock-in reporter, 24 h; 100% = twice the neutral-well signal; in the data active means activation above about 40%; inconclusive means no clear call, values can overlap the other calls;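 further: 0% = median of the plate's neutral control wells and 100% = double that signal; a rise in the Bmi1 reporter signal indicates esBAF inhibition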
AHR activator – activators of human aryl hydrocarbon receptor. P35869. AHR-responsive luciferase reporter cells, luminescence. activation, % at 5 µM. actives 2.5% (n = 320,000). AID 2796; in the data active means activation above about 47%;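 further: 0% = vehicle wells and 100% = reference agonist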
Target sequence (P35869 whole entry, looked up): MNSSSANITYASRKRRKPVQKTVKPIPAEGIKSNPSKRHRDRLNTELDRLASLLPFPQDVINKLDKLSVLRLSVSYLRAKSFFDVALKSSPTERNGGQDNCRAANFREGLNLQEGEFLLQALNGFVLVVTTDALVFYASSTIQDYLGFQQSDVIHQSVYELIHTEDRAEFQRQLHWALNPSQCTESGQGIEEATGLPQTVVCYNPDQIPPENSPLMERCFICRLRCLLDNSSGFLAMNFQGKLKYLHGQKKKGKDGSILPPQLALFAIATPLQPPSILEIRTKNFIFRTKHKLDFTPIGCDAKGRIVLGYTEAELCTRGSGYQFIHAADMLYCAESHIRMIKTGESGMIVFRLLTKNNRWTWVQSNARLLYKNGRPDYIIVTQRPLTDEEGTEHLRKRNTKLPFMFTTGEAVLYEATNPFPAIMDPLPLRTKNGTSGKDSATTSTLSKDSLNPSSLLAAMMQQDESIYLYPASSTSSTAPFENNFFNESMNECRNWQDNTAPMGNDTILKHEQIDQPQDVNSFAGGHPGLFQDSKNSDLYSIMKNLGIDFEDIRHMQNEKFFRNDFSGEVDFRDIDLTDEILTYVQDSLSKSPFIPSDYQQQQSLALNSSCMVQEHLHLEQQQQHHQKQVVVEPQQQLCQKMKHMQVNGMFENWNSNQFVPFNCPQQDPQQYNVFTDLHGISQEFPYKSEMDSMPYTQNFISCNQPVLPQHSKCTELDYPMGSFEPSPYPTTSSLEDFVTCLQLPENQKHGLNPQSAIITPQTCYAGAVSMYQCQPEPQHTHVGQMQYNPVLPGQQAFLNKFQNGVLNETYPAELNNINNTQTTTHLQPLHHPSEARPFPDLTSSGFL
GAA850 FXN act – frataxin GAA850 promoter activation; HEK293 lucGAA850 FXN promoter luciferase reporter, 24 h; percent of 10 µM SAHA response; activation, % at 6 µM; actives 0.56% (n = 360,000);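 active means activation above the average of all compounds screened plus 3 SD, cutoff fixed separately per campaign, cut at about 7.5% in these data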;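 further: 0% = DMSO wells and 100% = 10 µM SAHA wells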
Numbers without * were called inactive; ? = inconclusive; nt = not tested or not shown.

SMILES	MITF TRPM1 HTS	Wnt act	esBAF inh	AHR activator	GAA850 FXN act
N#Cc1c(NC(=O)c2ccc(Cn3cc(Br)cn3)o2)sc2c1CCCCC2	23	nt	44*	48*	1
CCOc1cc(/C=N/NC(=O)CSc2nnc(C)s2)ccc1OCc1ccccc1Cl	-3	52*	nt	16	0
Cc1cc(O)ccc1Nc1cc(-c2cccc(N(C)C)c2)ncn1	nt	0	55*	nt	4
COc1cc(C(F)(F)F)ccc1C(=O)NCCc1ccco1	107*	4	60*	-2	4
O=C(C[C@H]1CC[C@@H]2[C@H](COC[C@H](O)CN2CC2CCOCC2)O1)N1CCOCC1	nt	nt	-1	nt	nt
COc1ccccc1-c1cc2nc(C)cc(C)n2n1	nt	-1	nt	49*	-1
CCC(=O)N1C[C@H]2[C@@H](c3ccccc31)[C@@H](CO)N2Cc1ccccc1F	nt	nt	3	nt	nt
COc1ccc(-c2sc3ccccc3c2C#Cc2cncn2C)cc1	9	0	-3	40	0
O=C1/C(=C/c2ccc(O)c(O)c2)Oc2cc(O)ccc21	79	6	28	0	4
Cc1ccc(S(=O)(=O)Nc2ccc3c(c2)C(=O)N([C@H](C)CO)C[C@H](C)[C@@H](CN(C)C(=O)NC(C)C)O3)cc1	nt	nt	-5	nt	nt
COc1cc(OC)cc(C(=O)O/N=C(\N)c2ccccn2)c1	nt	52*	nt	29	1
O=[N+]([O-])c1cccc(-c2cc(-c3cc(Br)ccc3O)[nH]n2)c1	1	-11	4	10	2
O=C(Nc1ccc(Cl)cc1Cl)c1ccc2c(=O)n3c(nc2c1)CCC3	?	42*	43*	1	5
COc1ccc(/C=C/c2nc(-c3ccccc3)cc(=O)[nH]2)cc1	11	1	nt	76*	3
Cc1ccc(N/C=C(\C#N)c2ccc(OCCCF)cc2)cc1	20	-5	nt	53*	1
Cc1ccc2nc(NC(=O)c3ccc(-c4nc5ccccc5s4)s3)sc2c1	-12	0	-15	3	-8
N#Cc1cc2c(nc1SCc1ccncc1)CCC2	36	19	44*	5	4
N#Cc1cc2c(nc1SCC(=O)O)CCCC2	2	nt	nt	3	-2
CC(=NNc1nc2ccccc2s1)c1ncccn1	-33	75*	nt	nt	-14
C[C@@H]1CN([C@@H](C)CO)C(=O)Cc2cc(NC(=O)Cc3cn(C)c4ccccc34)ccc2O[C@H]1CN(C)S(=O)(=O)c1ccc(Cl)cc1	nt	nt	13	nt	nt
Cc1noc(C)c1S(=O)(=O)Nc1ccc2c(c1)C(=O)N([C@H](C)CO)C[C@H](C)[C@H](CN(C)C(=O)NC(C)C)O2	nt	nt	2	nt	nt
CC=Cc1ccc2n(c1=O)C[C@H]1[C@H](CO)[C@@H](C(=O)NCCOC)[C@@H]2N1Cc1ccccc1 (mixture of isomers)	nt	nt	-4	nt	nt
O=C(Nc1ccc2c(c1)OCO2)c1noc2c1CCCC2	8	38*	-3	55*	0
Cn1c2ccccc2c2ncn(CCCN3CCOCC3)c(=O)c21	-3	nt	nt	50*	-1
CC(C)CNC(=O)COC(=O)c1c2c(nc3ccccc13)/C(=C\c1cccs1)CC2	12	16	55*	nt	1
SMILES	MITF TRPM1 HTS	Wnt act	esBAF inh	AHR activator	GAA850 FXN act
O=C(Nc1cc(F)ccc1F)N[C@H]1CC[C@H](CCn2cc(C3CC3)nn2)O[C@H]1CO	nt	nt	5	nt	nt
C[C@@H]1CN([C@H](C)CO)C(=O)Cc2cc(NS(C)(=O)=O)ccc2O[C@@H]1CN(C)S(=O)(=O)c1cccs1	nt	nt	-5	nt	nt
CN1CCN(C(=S)c2ccc(-c3cc(Cl)ccc3Cl)o2)CC1	5	1	nt	4	1
Cc1noc(C)c1S(=O)(=O)Nc1cccc2c1O[C@H](CN(C)Cc1ccc(Oc3ccccc3)cc1)[C@H](C)CN([C@H](C)CO)C2=O	nt	nt	6	nt	nt
Cc1ccsc1CCNC(=O)C1CCC(=O)N(CCc2cccc(F)c2)C1 (stereo not given)	95*	26	65*	12	1
Cc1ccc(-c2csc(Nc3ccccn3)n2)cc1	-10	2	-59	43	-1
Nc1ccn([C@@H]2O[C@H](CO)[C@@H](O)[C@@H]2O)c(=O)n1	-15	-5	-44	-3	-6
COc1cc2c(C)nc3onc(-c4ccccc4)c3c2cc1OC	10	11	-18	71*	2
COc1cccc(NC(=O)Nc2ccc(C(C)(C)C)cc2)c1	61	10	57*	nt	4
COc1ccc(C)cc1NC(=O)CSCc1ccccc1C	7	-2	-4	4	1
Cc1ccc(NC(=O)c2ccc(OC(=O)c3cc4ccccc4o3)cc2)cc1	60	43*	60*	15	3
O=c1c2c3c(sc2nc2n1CCCCC2)CCCC3	nt	39*	50*	6	2

Screening data (PubChem BioAssay)
